EWS-Fli inh = EWS/Fli-driven NR0B1 reporter inhibitors, primary screen, A673 cells, NR0B1 luciferase, luminescence, MLPCN library; viability-normalised; inhibition, % at 12.6 µM; 0.67% of 350,000 active; AID 651661, 2012;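 active = mean inhibition of at least 50% after viability correction, with every replicate also passing that limit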;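 also: firefly luciferase signal divided by Alamar Blue viability fluorescence both relative to DMSO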
LGR2 inh = inhibitors of bursicon-induced LGR2 CRE-luciferase signal, primary screen, cell-based, HEK293, CRE-luciferase reporter, bursicon stimulation. Drosophila bursicon receptor LGR2 (rickets). bursicon-stimulated, 4 h. inhibition, % at 9.99 µM. 0.35% of 380,000 active. AID 720647, 2013;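 active = drop in luminescence signal, shown as inhibition above about 50% in the replicate tests, limit read from the data, passing the limit was not always enough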;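 also: agonist challenge used bursicon conditioned medium at about half maximal strength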
INS-1E GSIS act = GLuc luminescence reporter in INS-1E cells, primary screen for activators of glucose-dependent secretion of insulin. INS-1E GLuc reporter insulin secretion, 2-3 h. activation, % at 16.6 µM. 0.61% of 370,000 active;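 active = lowest replicate activation of at least 40%, so every replicate reaches that level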;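 also: 0% = median of neutral control wells and 100% = median of IBMX positive control wells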
F508del corr = F508del CFTR correction, initial screen, CFBE line, single point; CFBE cells, YFP halide quenching; stimulated with forskolin plus potentiator P3; % fluorescence drop versus neutral controls; activity (quench increase), % at 7.58 µM; 0.36% of 350,000 active;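 active = mean added fluorescence quench of at least 8% versus neutral control, with both replicates also reaching 8%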;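 also: cells transiently co-express mutant CFTR-F508del with the halide-sensitive YFP; corrector assay measuring rescue of mutant channel to the surface after 24 h compound exposure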
RAD52 anneal inh = RAD52 DNA annealing inhibitors, primary screen, biochemical, FRET, single point, set 2 | DNA repair protein RAD52 homolog (Homo sapiens), P43351 | recombinant RAD52 DNA annealing, FRET fluorescence | inhibition, % at 18.7 µM | 0.46% of 360,000 active;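 active = every replicate showing at least 50% inhibition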
Target sequence (P43351 whole entry, looked up): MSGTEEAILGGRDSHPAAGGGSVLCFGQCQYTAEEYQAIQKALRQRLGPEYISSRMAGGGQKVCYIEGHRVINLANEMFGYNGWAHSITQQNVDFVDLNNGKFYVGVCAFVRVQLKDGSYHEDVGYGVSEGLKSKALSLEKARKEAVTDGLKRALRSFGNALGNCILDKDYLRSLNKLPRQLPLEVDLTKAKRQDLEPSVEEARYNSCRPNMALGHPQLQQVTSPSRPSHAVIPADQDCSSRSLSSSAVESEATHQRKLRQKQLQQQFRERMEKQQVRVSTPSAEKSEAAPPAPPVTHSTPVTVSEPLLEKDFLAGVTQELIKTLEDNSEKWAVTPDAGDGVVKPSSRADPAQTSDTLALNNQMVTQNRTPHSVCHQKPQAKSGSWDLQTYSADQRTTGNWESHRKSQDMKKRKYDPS
RAD54 branch = inhibitors of human RAD54 branch migration, primary screen, biochemical, fluorescence, single point; RAD54 Holliday junction branch migration, FAM/BHQ fluorescence; inhibition, % at 10.4 µM; 0.14% of 360,000 active;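 active = mean normalized replicate activity at least 40 and at least half of replicates scoring 40 or more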;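 also: 0% = median of neutral control wells and 100% = median of positive control wells; inhibitors cause a drop in the FAM fluorescence signal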
* marks the source's active call; other numbers are inactive results; . = not tested or not shown. Shown are actives, neighbours in structure and some others; about 1.8% of the full set was active somewhere.

SMILES	EWS-Fli inh	LGR2 inh	INS-1E GSIS act	F508del corr	RAD52 anneal inh	RAD54 branch
O=C1C=CC(=O)C(CNc2ccc(C(=O)OCc3ccccc3)cc2)=C1	58.9*	8.9	.	-2.2	-9.6	.
O=C1C(Nc2ccc(O)cc2)=C/C(=N/S(=O)(=O)c2cccs2)c2ccccc21	24.7	99.9*	-1.9	-2.4	-8.6	.
CCOc1ccc(-c2nnn(CC(=O)Nc3ccccc3OC)n2)cc1OCC	.	-10.1	68.0*	.	.	-0.4
CCCN(CCC)CCCNC(=O)Cn1cnc2sc(C)c(S(=O)(=O)N3CCCCC3)c2c1=O	5.5	-1.8	3.1	1.0	-7.9	-18.1
COc1cc2c3nnc(-c4ccccc4)c-3cn(Cc3ccccc3F)c2cc1OC	.	-0.8	97.9*	.	.	.
Cc1cccc(NC(=O)CSc2ccc(-c3ccc4c(c3)OCO4)nn2)c1C	.	1.0	94.1*	.	.	10.9
COC(=O)c1sc2ccccc2c1NC(=O)c1cccs1	4.8	-27.6	58.3*	0.1	-2.2	8.4
O=C(Cc1ccccn1)NCC[C@@H]1CC[C@H](NC(=O)Nc2ccc(C(F)(F)F)cc2)[C@@H](CO)O1	-10.8	1.2	2.6	14.2*	-9.2	-0.7
CCN(CC)CCNc1ccnc2cc(Cl)ccc12	7.8	-4.0	25.5	2.5	15.7	39.2
N=C1/C(=C/c2cccn2-c2ccc([N+](=O)[O-])cc2)C(=O)N=C2SC=CN12	5.3	8.4	11.7	-2.2	-16.3	.
O=C(C[C@@H]1CC[C@H]2NC[C@H](O)COC[C@@H]2O1)NCCc1ccccc1	-0.8	-1.2	13.6	1.6	-16.1	1.2
CCCCSc1nc(O)c(C2OC(=O)c3c2ccc(OC)c3OC)c(=O)n1-c1ccccc1 (centres undefined)	.	.	.	.	.	-7.9
O=C(NCc1ccccc1)C1Cc2c(-c3ccc(Cl)cc3)ccnc2O1 (centres undefined)	60.3*	-1.7	-21.9	9.2*	-6.6	-8.5
NC(=S)NN=Cc1nccc2c(C(F)(F)C(F)(F)C(F)(F)F)cccc12	37.2	12.1	.	1.2	-21.9	-6.3
Cc1noc(C)c1S(=O)(=O)Nc1ccc2c(c1)C(=O)N([C@@H](C)CO)C[C@H](C)[C@H](CN(C)S(=O)(=O)c1ccc(F)cc1)OCCCC[C@H](C)O2	11.3	8.3	-13.6	0.5	80.9*	-4.1
COc1cc(C(=O)C(=O)c2ccc(OC)c(OC)c2)ccc1O	4.1	-1.3	44.5*	5.4	-1.7	.
CC(C)c1cc(C(C)C)n2nc(N)nc2n1	-7.0	-3.6	89.4*	5.5	-6.1	3.1
Cc1ccc(N/C=C/C(=O)c2cccs2)cc1	59.0*	75.4*	1.2	0.5	-25.1	4.2
Cc1nc2ccccc2c2oc(C(=O)N3CCN(C4CCCCC4)CC3)cc12	-1.1	-5.1	-7.6	0.5	9.6	27.9
COC(=O)CSC1=C(C#N)C(c2ccc(Cl)cc2)C(C(=O)OC)C(=O)N1 (centres undefined)	.	.	.	.	.	-17.1
O=C(Nc1ccc(COc2ccccc2)cc1)c1cccc([N+](=O)[O-])c1	-16.7	-31.9	7.6	-3.2	-8.4	.
Cc1noc(C)c1NC(=O)Nc1ccc2c(c1)C(=O)N([C@H](C)CO)C[C@H](C)[C@@H](CN(C)Cc1ccc(Cl)c(Cl)c1)OCCCC[C@H](C)O2	10.1	-28.4	-3.9	-0.4	14.0	3.6
O=c1c2ccccc2oc2ccc(NCCCn3ccnc3)cc12	-35.3	2.8	-5.1	3.5	-78.8	-11.3
CC(C)c1ccc(-n2c(-c3ccccc3)c[n+]3c2CCc2ccccc2-3)cc1	58.6*	53.5*	-65.9	-2.6	7.7	.
COc1ccc(NC(=O)Nc2ccc3c(c2)C(=O)N([C@H](C)CO)C[C@@H](C)[C@@H](CN(C)Cc2ccccc2)OCCCC[C@@H](C)O3)cc1	5.0	31.2	-23.7	2.4	48.8	-2.3
SMILES	EWS-Fli inh	LGR2 inh	INS-1E GSIS act	F508del corr	RAD52 anneal inh	RAD54 branch
O=C(NCCN1CCN(C(=O)c2cccc(Br)c2)CC1)C(=O)NCc1ccccc1	11.7	20.8	7.2	1.9	-13.8	9.9
CC[C@]12C(=O)N(C)C[C@H]([C@@H]3C(=O)N(Cc4ccccc4)C(=O)[C@@H]31)N2C(=O)c1ccccc1	-1.1	1.3	-1.1	-0.2	-16.8	-1.3
CCOc1ccccc1NC(=O)CC1SC(=N)N(c2ccccc2)C1=O (centres undefined)	8.7	9.0	-2.2	14.9*	-2.4	.
Cc1ccc(S(=O)(=O)N2CCN(C(=O)COC(=O)c3ccc(O)cc3)CC2)c(C)c1	6.7	3.8	49.5*	0.5	-7.2	.
COc1ccc(N(CC(=O)Nc2nccs2)S(=O)(=O)c2c(C)nn(C)c2C)cc1	-2.8	-24.2	-3.5	-3.9	-5.1	-5.2
C/C(CC(=O)NC(C)(C)C)=N\NC(=O)COc1ccc(C)cc1Br	-4.0	-19.9	-2.4	-2.5	-16.4	.
Cn1c(C(=O)NCCCN2CCc3ccccc3C2)cc2c(=O)n(C)c3ccccc3c21	-4.2	0.6	5.9	-1.3	20.0	19.2
O=C(c1cc(-c2ccccc2)nc2ccccc12)N1CCCC1	-5.0	-6.9	44.4*	3.1	-0.2	-0.2
O=[N+]([O-])c1ccc(/C=C/c2ccc3ccccc3n2)cc1	59.3*	54.4*	5.7	-1.2	-8.2	-11.6
Cc1occc1C(=O)Nc1sccc1C(N)=O	-20.8	4.7	3.0	0.8	-5.8	-5.8
CC(C)NC(=O)NC(=O)COC(=O)c1ccc(S(=O)(=O)Nc2ccccc2)cc1	10.5	31.0	-1.8	22.8*	-4.0	.
CCCCC[C@@H](/C=C/C1C(=O)C=C[C@H]1C/C=C\CCCC(=O)OC)OC(C)=O (some centres undefined)	27.8	32.0	46.4*	-1.2	-5.0	-23.5
COc1ccc(-c2ccc(SCC(=O)Nc3cc(C)on3)nn2)cc1OC	.	-7.1	57.1*	.	.	2.8
O=C(CSc1nc2ncc(Br)cc2[nH]1)c1cccc([N+](=O)[O-])c1	67.5*	-12.6	13.5	.	-4.3	.
O=C(CNC(c1ccccc1)c1ccccc1)Nc1ccccc1F	5.6	15.5	-6.6	1.4	-9.8	-4.4
O=C(Cc1ccc(Cl)cc1)c1c[nH]c(C(=O)NCc2cccnc2)c1	65.8*	6.4	-4.9	-1.7	-3.7	.
COc1ccc(C(=O)OCC(=O)Nc2sccc2C(N)=O)cc1OC	-18.0	-24.4	31.9	0.1	-26.3	0.7
CCCCOc1ccc(-c2nnn(CC(=O)c3c[nH]c4ccccc34)n2)cc1	.	.	94.1*	.	.	-1.3
COCC#Cc1ccc2c(c1)O[C@@H](CN(C)C)[C@@H](C)CN([C@@H](C)CO)S2(=O)=O	-0.2	-5.3	-0.1	0.5	-12.1	4.4
NC(=S)N/N=C/c1cccc(O)c1O	30.2	0.7	1.4	-2.8	-21.1	.
C[C@@H]1CN([C@@H](C)CO)C(=O)c2cc(N(C)C)ccc2O[C@@H]1CN(C)Cc1ccc(C(=O)Nc2ccccc2N)cc1	82.0*	.	.	6.6	2.4	-5.5
CCCCN(CCCNC(=O)c1ccc2c(c1)NC(=O)CN2C)c1ccccc1	36.9	91.0*	7.6	1.2	-19.1	-4.3
Cc1[nH]nc(SCC(=O)NCCc2ccccc2)c1[N+](=O)[O-]	-4.3	2.7	-3.7	1.7	-1.3	.
COCC(=O)N[C@H]1CC[C@H](CC(=O)NCc2ccccc2OC)O[C@H]1CO	1.0	-6.8	8.8	-4.8	5.3	1.5
